Experimental data: PubChem BioAssay AID2551 (National Center for Advancing Translational Sciences (NCATS), 2010)
The whole screen tested about 310,000 compounds, of which about 17,000 (5.5%) were called active. About 11% were inconclusive and are not listed. The call rests on the fitted dose curve; in most records, active means well fitted inhibition curve with a large enough effect; inconclusive means small, poorly fitted or top-dose-only effect, or effect the other way; inactive means no such curve, though single readings can be large or run the other way. Shown is part of a subset that was picked to be rich in actives. A call without a number means that no potency is given here.

target: Nuclear receptor ROR-gamma (Mus musculus) (UniProt P51450); test: qHTS for inhibitors of ROR gamma transcriptional activity; conditions: Drosophila S2 Gal4-RORgamma UAS-luciferase reporter, 20 h; series mostly up to 53.6 µM; further: nearly all actives have a fitted effect of over 60% in size
Sequence (P51450 whole entry, looked up, the tested form may be a part): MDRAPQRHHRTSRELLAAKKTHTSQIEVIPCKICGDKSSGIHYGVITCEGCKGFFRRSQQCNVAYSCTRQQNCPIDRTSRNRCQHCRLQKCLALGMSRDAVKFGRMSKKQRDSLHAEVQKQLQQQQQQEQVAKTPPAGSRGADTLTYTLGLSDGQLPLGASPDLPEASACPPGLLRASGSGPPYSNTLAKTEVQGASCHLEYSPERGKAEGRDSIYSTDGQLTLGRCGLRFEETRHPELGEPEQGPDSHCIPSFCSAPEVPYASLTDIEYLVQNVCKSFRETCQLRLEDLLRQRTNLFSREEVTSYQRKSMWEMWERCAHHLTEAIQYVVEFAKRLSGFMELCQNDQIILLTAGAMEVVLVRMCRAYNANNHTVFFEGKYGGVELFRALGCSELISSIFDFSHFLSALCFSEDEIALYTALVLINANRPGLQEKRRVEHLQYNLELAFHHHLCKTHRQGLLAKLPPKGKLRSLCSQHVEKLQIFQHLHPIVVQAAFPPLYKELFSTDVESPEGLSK
Outline: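 Luminescence from a UAS-regulated Photinus luciferase reporter in stably transfected Drosophila Schneider cells is measured; decreased signal marks ROR gamma inhibition. Fusion expression is induced by 700 uM copper sulfate for 20 hr.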
Potency means the concentration at half of the fitted maximal effect.

| Compound | Potency |
| --- | --- |
| O=C(/C=C/c1ccc(F)cc1)NCCNC(=O)/C=C/c1ccc(F)cc1 | inactive |
| COc1cc(/C=N\NC(=O)c2nonc2N)c(OC)cc1Br | inactive |
| CCCCN1C(=S)NC[C@@H]1C(C)CC (some centres undefined) | 3.55 µM (active) |
| Cn1c(CO)cnc1SCc1ccccc1 | inactive |
| Cc1ccc(S(=O)(=O)CC(=O)NC(C)c2ccccc2)cc1 (centres undefined) | inactive |
| CCOC(=O)c1c(S(=O)(=O)Nc2cccc(Cl)c2)c(C)n(C)c1C | inactive |
| Cc1cccc(C)c1N1C(=O)CN(Cc2ccccc2)C1=S | inactive |
| CCOc1cc(NC(=S)NCCCN(C)C)c(OCC)cc1NC(=O)C1CC1 | inactive |
| c1ccc(-c2cc(-c3nnc4sc(-c5ccccn5)nn34)[nH]n2)cc1 | inactive |
| O=C(Nc1ccc(S(=O)(=O)Nc2ncccn2)cc1)C12CC3CC(CC(C3)C1)C2 | inactive |
| CCOC(=O)c1ccc(NC2Nc3cc(C)nn3S2)cc1 (centres undefined) | inactive |
| Cc1cc(C)nc(NS(=O)(=O)c2ccc(N3C(=O)C4CCCCC4C3=O)cc2)n1 (centres undefined) | inactive |
| Cc1ccc(/C=C2/SC(=S)N(CCC(=O)NCCCN3CCOCC3)C2=O)cc1 | inactive |
| COCCN1CCn2c(nc3cc(NS(C)(=O)=O)ccc32)C1 | inactive |
| Cc1cccc(C(=O)Nc2nnc(Cc3c[nH]c4ccccc34)s2)c1 | inactive |
| C=Cn1cc[n+](CC(=O)c2ccc(OC)c(OC)c2)c1 | inactive |
| Cc1ccccc1NC(=O)Cn1cc(C(=O)C2CC2)c2ccccc21 | inactive |
| O=C1CCN(Cc2ccccc2)CCN1[C@H](CSc1ccccc1)c1ccccc1 | inactive |
| Cc1ccc(C)c(NC(=O)c2ccc3nccnc3c2)c1 | inactive |
| CCCOc1ccc(C(=O)NCCc2ccccc2)cc1 | 11.2 µM (active) |
| Cc1ccc(CN(Cc2cccnc2)C(=S)Nc2cc(Cl)ccc2C)cc1 | 3.16 µM (active) |
| Cc1cccc(NC(=O)NC2(C)CCS(=O)(=O)C2)c1 (centres undefined) | inactive |
| S=C(NCc1ccc(Cl)cc1)NC1CCCCC1 | 3.55 µM (active) |

| Compound | Potency |
| --- | --- |
| O=C(NCc1cccc(CNC(=O)Nc2cccc(O)c2)c1)Nc1cccc(O)c1 | inactive |
| COc1ccc(OC)c(C2C3=C(N=c4s/c(=C\c5cccc(O)c5)c(=O)n42)c2ccccc2CC3)c1 (centres undefined) | 12.6 µM (active) |
| O=C(NCc1ccccc1)C(c1ccco1)N(C(=O)c1csnn1)c1ccccc1F (centres undefined) | inactive |
| COc1ccc(NC(=S)NCCN2CCC(C)CC2)cc1 | inactive |
| O=C(CC1C(=O)NCCN1C(=O)c1ccc([N+](=O)[O-])cc1)Nc1cccc(Cl)c1 (centres undefined) | inactive |
| CCn1c(SCC(=O)NC2CCCC2)nnc1-c1ccoc1C | inactive |
| Cc1cc(=O)oc2cc(OCC(=O)Nc3nnc(C4CC4)s3)ccc12 | inactive |
| COc1ccc(CSc2nnnn2-c2ccc(O)cc2)cc1F | inactive |
| CN(Cc1cccnc1)C(=O)c1cc(COc2ccc3ncccc3c2)on1 | 4.47 µM (active) |
| COc1ccc(C(=O)N/N=C(\C)CC(=O)Nc2ccc(Cl)cn2)cc1 | 5.01 µM (active) |
| COc1cccc(CNC(=O)Cc2csc(Nc3nc(=S)[nH]c4ccccc34)n2)c1 | 6.31 µM (active) |
| CN(C)CCOC1c2ccccc2-c2ccccc21 | inactive |
| COc1cc(SC#N)ccc1N=Cc1c(C)[nH]n(-c2ccc(C)cc2)c1=O | 6.31 µM (active) |
| O=C(CN1CCCCCC1)Nc1ccc(Cl)cc1F | inactive |
| Cc1cc(Cl)ccc1NC(=S)NCCCN1CCCC1=O | inactive |
| COc1ccccc1/C=N\Nc1cc(C)nc(-n2nc(C)cc2C)n1 | 0.251 µM (active) |
| CCOC(=O)N1CCN(Cc2nnc(-c3ccccc3Cl)o2)CC1 | inactive |
| O=C(N/N=C/c1ccco1)c1ccc(NC(=O)C2CC2)cc1 | inactive |
| S=C(NCCc1ccccc1)NCc1ccccc1Cl | 7.94 µM (active) |
| CC(O)CNCCOc1cccc(Oc2ccccc2)c1 (centres undefined) | inactive |
| Cc1cc(Oc2ccccc2)nc(N2CCOCC2)n1 | inactive |
| COC(=O)c1cc(S(=O)(=O)Nc2ccc(C)c(F)c2)c[nH]1 | inactive |
| CC1(C)C2CC=C(/C=N/NC(=O)C3CC3)C1C2 (centres undefined) | inactive |

| Compound | Potency |
| --- | --- |
| Cc1ccc(-c2nc(CS(=O)(=O)CC(=O)NCc3ccc4c(c3)OCO4)c(C)o2)cc1 | inactive |
| Cn1nnc(NC(=O)CSc2ncn[nH]2)n1 | inactive |
| CCOc1c2ccc(C(=O)NCc3ccc4c(c3)OCO4)cc2nn1C | inactive |
| NC(=O)Cn1cc(/C=N\NS(=O)(=O)c2ccccc2)c2ccccc21 | inactive |
| CC(=O)N(OCc1ccc(OC(C)C)c(Cl)c1)C(C)=O | inactive |
| O=C(c1ccccc1)N1CCC(CC2CC(c3ccc(Cl)cc3)=NO2)(C(=O)NCC2CCCCC2)CC1 (centres undefined) | inactive |
| COc1ccc(N2CCN(S(=O)(=O)c3ccc4c(c3)N(C(C)=O)CCO4)CC2)cc1 | inactive |
| CN1C(=O)CN2CCc3ccccc3C2c2cc(Cl)ccc21 (centres undefined) | inactive |
| Cc1ccc(CC2S/C(=C(/C#N)C(=O)N3CCOCC3)N(c3ccccc3)C2=O)cc1 (centres undefined) | inactive |
| CSc1ccccc1NC(=O)c1ccc2c(c1)CCN2S(C)(=O)=O | inactive |
| C=C(C)COc1ccc(-c2nc(N)ncc2-c2ccccc2OC)c(O)c1 | inactive |
| Cc1cc(O)c(C2(O)C(=O)Nc3ccccc32)cc1C (centres undefined) | inactive |
| Cc1ccc(CNC(=O)CCS(=O)(=O)c2ccc3c(c2)CC(C)N3C(=O)C2CC2)o1 (centres undefined) | inactive |
| COc1cc(/C=N/O)cc(Br)c1OCc1cccc(Cl)c1 | 10 µM (active) |
| CCC1(C)Cc2c(sc3nc(SC)nc(N)c23)CO1 (centres undefined) | inactive |
| COc1ccc(-c2noc(C(C)NS(=O)(=O)c3ccc(NC(C)=O)cc3)n2)cc1 (centres undefined) | inactive |
| COc1cccc(C(=O)Nc2ccc(NC(=O)c3ccco3)cn2)c1 | inactive |
| O=C(c1ccccc1F)N(Cc1ccccc1)Cc1ccccc1 | inactive |
| CC1CCC2CCCCC2N1C(=O)c1cc([N+](=O)[O-])cc([N+](=O)[O-])c1 (centres undefined) | inactive |
| Cc1cccc(C(=O)N2CCCN(C(=O)c3cccc(C)c3)CC2)c1 | inactive |
| COc1ccc(-n2nc(C(=O)NCC(=O)N3CCN(c4ccccc4OC)CC3)c3ccccc3c2=O)c(OC)c1 | inactive |
| Cn1cccc1/C=N/NC(=O)c1ccc(OC(F)(F)C(F)F)cc1 | 2 µM (active) |
| S=c1[nH]nc(-c2cc(-c3ccccc3)n[nH]2)n1/N=C/c1c2ccccc2cc2ccccc12 | 7.94 µM (active) |
